We go through 21 molecules from PubChem BioAssay (NCATS).

For one test, the system named is PC15. Kind of test: qHTS profiling for inhibitors of Plasmodium falciparum proliferation (AID 504749).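 Further: 0% = DMSO vehicle and full inhibition = artemisinin control.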 The note with it: P. falciparum in erythrocytes, SYBR Green DNA, 72 h; series mostly up to 28.7 µM. The essentials:
(§1)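 Each compound contacts P. falciparum-infected red blood cells for 72 h at 37 C; lysis buffer (Tris, EDTA, saponin, Triton X, SYBR Green I) is added and fluorescence measured next morning; values normalized to controls.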

Another test relates to PC49. The description is as above. Particulars: P. falciparum in erythrocytes, SYBR Green DNA, 72 h; series mostly up to 28.7 µM. The essentials: as §1
In another test the test system is SC27B. The description is as above. Particulars: P. falciparum in erythrocytes, SYBR Green DNA, 72 h; series mostly up to 28.7 µM. The essentials:
as §1

The test system of a further test is TAB113. The test is described as above. Particulars: P. falciparum in erythrocytes, SYBR Green DNA, 72 h; series mostly up to 28.7 µM. The essentials:
as §1

For another test, the system named is CRL-7250. Kind of test: Cytotoxic Profiling of Annotated Libraries Using Quantitative High-Throughput Screening (AID 1296008). Further: potency means the concentration at half of the fitted maximal effect. On max response: on the % scale 0 is the no-effect control and ±100 the full control effect. Particulars: Five cell lines viability, CellTiter-Glo ATP luminescence, 48-72 h; max response: hits give low values. The essentials: (§2)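 Cells exposed to compounds for 48 or 72 hr at 37 degrees Celsius. Viability read as ATP-coupled luminescence with CellTiter-Glo after 10 min at room temperature.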
On the technique in general: In ATP-based viability assays light output follows the ATP content of the culture.

Test [1] has as its system HaCat. The description is as above. The note with it: Five cell lines viability, CellTiter-Glo ATP luminescence, 48-72 h; max response: hits give low values. The essentials: as §2
The next test has as its system KB-3-1. The test is described as above. The note with it: Five cell lines viability, CellTiter-Glo ATP luminescence, 48-72 h; max response: hits give low values. The essentials: as §2
In the next test the test system is NIH3T3. Described as above. The note with it: Five cell lines viability, CellTiter-Glo ATP luminescence, 48-72 h; max response: hits give low values. The essentials:
as §2

The next test deals with MCC-13. The test can be described thus: qHTS assay to identify novel small-molecules to repurpose for Merkel cell carcinoma treatment (AID 1296009). Further: potency means the concentration at half of the fitted maximal effect. Particulars: MCC and control cell lines, CellTiter-Glo viability, 72 h; series mostly up to 46 µM. The essentials: (§3)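 Dose-response viability screen; 72 hr exposure at 37 degree celsius; CellTiter-Glo added, 10 min room temperature, luminescence read; RLUs scaled between no-cell and DMSO wells.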
For orientation: In qHTS, concentration-response curves come from the screen itself.

Another test deals with MCC-26. The test is described as above. Particulars: MCC and control cell lines, CellTiter-Glo viability, 72 h; series mostly up to 46 µM. The essentials:
as §3

The next test relates to HEK293. Kind of test: Cytotoxic Profiling of Annotated Libraries Using Quantitative High-Throughput Screening (AID 1296008). Further: potency means the concentration at half of the fitted maximal effect. On max response: on the % scale 0 is the no-effect control and ±100 the full control effect. Particulars: Five cell lines viability, CellTiter-Glo ATP luminescence, 48-72 h; max response: hits give low values. The essentials: as §2
The test system of test [2] is HACAT. Kind of test: qHTS assay to identify novel small-molecules to repurpose for Merkel cell carcinoma treatment (AID 1296009). Further: potency means the concentration at half of the fitted maximal effect. The note with it: MCC and control cell lines, CellTiter-Glo viability, 72 h; at 44.8 µM (top of the series) unless noted. The essentials: as §3

“And” between values parts separate entries of the source, which are not always exact repeats. Identical values can stand only once. Records with an inconclusive call do not appear. Values without a mark were called inactive. The source made the active and inactive calls. The call rests on the fitted dose curve; in most records, active means well fitted inhibition curve with a large enough effect; inconclusive means small, poorly fitted or top-dose-only effect; inactive means flat fitted curve, though single readings scatter.
Further: nearly all actives have a fitted effect of over 60% in size.

`CCCCC1C(=O)N(c2ccccc2)N(c2ccccc2)C1=O`: the call in the test on PC15 and in the test with PC49 was inactive. For the same molecule, the Potency result in the test with SC27B, with TAB113, with MCC-13 and with MCC-26 was “inactive” each time. The max response with CRL-7250 was -3.59%; in the test with HaCat [1], -4.56%; in the test on KB-3-1, 0.189% and 30.8%; in the test on NIH3T3, -4.9%.
Take `CC[C@H]1OC(=O)[C@H](C)C(=O)[C@H](C)[C@@H](O[C@H]2O[C@H](C)C[C@H](N(C)C)[C@@H]2O)[C@](C)(OC)C[C@@H](C)C(=O)[C@H](C)[C@H]2N(CCCCn3cnc(-c4cccnc4)c3)C(=O)O[C@]12C`: the max response in the test on CRL-7250 was -7.01%; with HaCat [1] it was -0.424%; in the test on KB-3-1, 2.84%; in the test on NIH3T3, -10.2%. The Potency entry in the test on MCC-13 and in the test with MCC-26 was “inactive” in each case.
As to `CCc1ccc(C=C2SC(=S)NC2=O)cc1`, the max response in the test with HEK293 was -22.6%; in the test with HaCat [1], -1.5%; in the test on KB-3-1 it was -5.67%; in the test on NIH3T3, -14.4%. The Potency result in the test with MCC-13 and in the test with MCC-26 was “inactive” throughout.
For the molecule `CC(C)(C(=O)NCC(F)(F)C(F)(F)F)C(=O)N[C@@H]1C(=O)Nc2ccccc2-c2ccccc21`, the max response is -11.4% in the test with CRL-7250 and -2.21% with HaCat [1]. Further, the call in the test on KB-3-1 and in the test on NIH3T3 was inactive. The Potency result with MCC-13 and in the test with MCC-26 was “inactive” in each case.
Regarding `CO[C@H]1C[C@@H]2CC[C@@H](C)[C@@](O)(O2)C(=O)C(=O)N2CCCC[C@@H]2C(=O)O[C@H]([C@H](C)C[C@@H]2CC[C@H](OP(C)(C)=O)[C@H](OC)C2)CC(=O)[C@H](C)C=C(C)[C@@H](O)[C@@H](OC)C(=O)[C@H](C)C[C@H](C)C=CC=CC=C1C`, the figures for the max response in the test on CRL-7250 and in the test with NIH3T3 were -18.4% and 4.15%, respectively. Also, the outcome in the test with HaCat [1] and in the test with HACAT [2] was inactive. Further, the Potency entry with MCC-13 and in the test with MCC-26 was “inactive” throughout.
As to `C[C@@H]1CCN(C(=O)CC#N)C[C@H]1N(C)c1ncnc2[nH]ccc12`, the max response in the test on CRL-7250 was -14.7%; in the test with KB-3-1, -5.04%; in the test on NIH3T3 it was -18.3%. Besides, the Potency in the test with HaCat [1] was 8.33 µM (active). Also, the Potency entry with MCC-13 and in the test on MCC-26 was “inactive” throughout.
With `CC(C)C[C@H](CC(=O)O)C(=O)N[C@@H](Cc1c[nH]c2ccccc12)C(=O)N[C@@H](C)c1ccccc1`, the max response in the test with CRL-7250 was -5.99%; in the test with HaCat [1], 3.15%; in the test on KB-3-1 it was 5.47%. The Potency entry in the test on MCC-13 and in the test on MCC-26 was “inactive” throughout.
Regarding `CCCCCNC(=O)N1CCC(CN(Cc2ccc(Cl)cc2)Cc2ccc([N+](=O)[O-])s2)C1` (centres undefined), the results for the max response in the test with CRL-7250, in the test with HaCat [1] and in the test with NIH3T3 were -21%, 2.36% and -17.3%, respectively. The Potency entry in the test with MCC-13 is “inactive”.
In the case of `CCC(=O)O[C@]1(C(=O)CO)CC[C@H]2[C@@H]3CCC4=CC(=O)CC[C@]4(C)[C@@H]3CC[C@@]21C`, the Potency with CRL-7250 was 13.2 µM (active). For the same molecule, the results for the max response in the test on HaCat [1] and in the test with KB-3-1 were -31% and 0.702%, respectively. The molecule was called inactive in the test with NIH3T3. Moreover, the Potency entry with MCC-13 and in the test on MCC-26 was “inactive” in each case.
`O=C(O)c1cc(O)c2c(c1)C(=O)c1cccc(O)c1C2=O`: the max response with HEK293 was -16.6%; in the test with KB-3-1, 0.608%; in the test with NIH3T3, 0.522%. Moreover, the molecule was classed as inactive in the test on HaCat [1]. For the same molecule, in the test on HACAT [2], the outcome was “inactive [at 92 µM]”. Besides, the Potency entry in the test with MCC-13 and in the test with MCC-26 was “inactive” in each case.
As to `CC(=O)OC1C(C)OC(Oc2c(-c3ccc(O)cc3)oc3cc(O)cc(O)c3c2=O)C(O)C1OC(C)=O` (centres undefined), the max response in the test on CRL-7250 was -21.1%; in the test with KB-3-1, 7.1%. Besides, the Potency result in the test with MCC-13 and in the test on MCC-26 was “inactive” throughout.
As for `O=c1c(-c2ccc(O)cc2)coc2cc(OC3O[C@H](CO)[C@H](O)[C@H](O)[C@H]3O)cc(O)c12` (some centres undefined), the max response was -31.9% with CRL-7250 and -51.1% with HaCat [1]. Further, the Potency entry in the test on MCC-13 is “inactive”.
`O=C(Nc1ccccc1Br)N[C@@H]1CCN(c2ccc(C(F)(F)F)cn2)C1`: the max response in the test with CRL-7250 was -5.42%; with HaCat [1] it was 4.65%; in the test with NIH3T3 it was -2.32%. Also, the Potency entry with MCC-13 and in the test on MCC-26 was “inactive” throughout.
Consider `Cc1ccc(C(C)(O)c2nc3ccccc3s2)c(C)c1` (centres undefined), for which the max response in the test with CRL-7250 was 0.7%; in the test on KB-3-1, 4.83%. The Potency entry in the test with MCC-13 and with MCC-26 was “inactive” throughout.
For the molecule `Cc1cc(OCCCc2c(C(=O)O)n(Cc3cccnc3)c3c(-c4c(COc5ccc(N6CCN([S+](C)(=O)[O-])CC6)cc5)nn(C)c4C)cccc23)cc(C)c1Cl`, the results for the max response in the test on CRL-7250, in the test with HaCat [1] and with NIH3T3 were -16.6%, -19.1% and -3.92%, respectively. The Potency entry in the test with MCC-13 and in the test on MCC-26 was “inactive” each time.
Take `COc1cc(N2CCC(N3CCN(C)CC3)CC2)ccc1Nc1ncnc(Nc2ccccc2S(=O)(=O)C(C)C)n1`: the Potency in the test on HEK293 was 14.6 µM (active); in the test on HaCat [1] it was 7.31 µM (active); with KB-3-1, 8.33 µM (active); in the test with NIH3T3, 3.32 µM (active) and 3.66 µM (active); in the test on MCC-26, 11.8 µM (active).
On to `O=c1cc(-c2ccccc2)oc2cc(O)c(O)c(O)c12`, for which the max response was -21.5% in the test with HEK293, 1.36% in the test with HaCat [1], -0.922% in the test on KB-3-1 and -19.1% in the test on NIH3T3. For the same molecule, the Potency entry with MCC-13 and in the test with MCC-26 was “inactive” throughout.
As to `CC[C@]1(O)C[C@@H]2CN(CCc3c([nH]c4ccccc34)[C@@](C(=O)OC)(c3cc4c(cc3OC)N(C=O)[C@@H]3C45CCN4CC=C[C@](CC)([C@H]45)[C@@H](OC(C)=O)[C@]3(O)C(=O)OC)C2)C1` (some centres undefined), the max response in the test with CRL-7250 is -20.2%; in the test on NIH3T3 it was -0.0535%. For the same molecule, the Potency result in the test with MCC-13 is “inactive”.
As to `CC=CC[C@@H](C)C(=O)[C@H]1C(=O)N[C@@H](C(C)C)C(=O)N(C)CC(=O)N(C)[C@@H](CC(C)C)C(=O)N[C@@H](C(C)C)C(=O)N(C)[C@@H](CC(C)C)C(=O)N[C@@H](C)C(=O)N[C@H](C)C(=O)N(C)[C@@H](CC(C)C)C(=O)N(C)[C@@H](CC(C)C)C(=O)N(C)[C@@H](C(C)C)C(=O)N1C`, the max response with CRL-7250 is -6.35%; in the test with HaCat [1], -21.7%; with KB-3-1, -1.28%. Moreover, the Potency result in the test on MCC-13 and in the test on MCC-26 was “inactive” throughout.
In the case of `CN[C@@H](C)C(=O)N[C@H]1CN(C(=O)CC(C)C)CC[C@H]2CC[C@@H](C(=O)NC(c3ccccc3)c3ccccc3)N2C1=O`, the max response in the test with HEK293 is -1.1%; in the test on KB-3-1, 2.72% and 0.688%; in the test with NIH3T3, -2.17% and -4.72%. Further, the Potency with HaCat [1] is 16.6 µM (active) and 23.1 µM (active). In addition, the Potency entry in the test on MCC-13 and in the test with MCC-26 was “inactive” throughout.
Take `O=C1NC(=O)C(=Cc2ccc3nccnc3c2)S1`: the max response was -10.3% in the test with HEK293, -12.7% in the test with HaCat [1], -0.874% in the test on KB-3-1 and -9.21% with NIH3T3. Moreover, the Potency result in the test with MCC-13 and in the test on MCC-26 was “inactive” in each case.
